HTT cytoprotect – protects HTT-Q103 PC12 cells, measured by ATP | PC12 HTT-Q103 induced, cytoprotection, ATP luminescence, 40 h | Potency, µM (series often up to 56.4 µM), for the others: cytoprotection (ATP increase), usual class: activators | actives 0.14% (n = 230,000) | AID 1471; note: % of control where 0% means no effect; nearly all actives have a fitted effect of over 45% in size
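ATP quantification (ATPlite) reports survival of PC12 cells in which tebufenozide, 100 nM final, switches on Htt exon 1 with 103 glutamines linked to GFP; compounds are titrated.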
HTT aggregate – inhibitors of mutant huntingtin aggregate formation in PC12 cells; PC12 HttQ103-GFP aggregates, Acumen cytometry, 40 h; actives 1.1% (n = 220,000); Potency, µM (highest dose often 46.1 µM), for the others: at the top dose activity change, negative = inhibition, most hits filed as inhibitors; note: % is set by controls: 0 for no effect and ±100 for the full control effect; nearly all actives have a fitted effect of over 60% in size
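Huntingtin Q103 exon 1–GFP aggregates in induced PC12 cells (100 nM tebufenozide) were quantified by cytometry from lysates, with compounds dosed in titration.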
Lamin A splicing – changes lamin A minigene splicing in HeLa cells; HeLa LMNA splicing GFP/RFP minigene ratio, 48 h; Potency, µM (titrated, usually from 46.1 µM), without a hit: at the top dose ratio change, negative = inhibition, hits mostly inhibitors; actives 0.01% (n = 200,000); active = well fitted inhibition curve with a large enough effect in the signal ratio, with a control signal flat, not every such curve was filed as active; inconclusive = small, poorly fitted or top-dose-only effect, or effect the other way, or a change in a side signal; the % refers to the signal ratio; note: % is set by controls: 0 for no effect and ±100 for the full control effect
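S3 HeLa cells stably expressing lamin A-EGFP splicing minigene plus DsRed2, 600 cells/well, 48 h compound exposure at 37C. Laser-scanning cytometry; analysed as GFP (500-530 nm)/RFP (575-640 nm) total intensity ratio; 0.5% DMSO vehicle.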
ALDH1A1 inh – blocks purified human ALDH1A1 activity. Potency, µM (doses to about 75.3 µM), for inactives: at the top dose activity, negative = inhibition, actives largely listed as inhibitors. Purified ALDH1A1, NADH fluorescence, propionaldehyde substrate. P00352. actives 7.3% (n = 220,000); active = well fitted inhibition curve with a large enough effect, not every such curve was filed as active; inconclusive = small, poorly fitted or top-dose-only effect, or another doubt; inactive = no such curve, though single readings can be large or run the other way;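 note: plate controls were no enzyme wells and a reference inhibitor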
Target sequence (P00352 whole entry, looked up): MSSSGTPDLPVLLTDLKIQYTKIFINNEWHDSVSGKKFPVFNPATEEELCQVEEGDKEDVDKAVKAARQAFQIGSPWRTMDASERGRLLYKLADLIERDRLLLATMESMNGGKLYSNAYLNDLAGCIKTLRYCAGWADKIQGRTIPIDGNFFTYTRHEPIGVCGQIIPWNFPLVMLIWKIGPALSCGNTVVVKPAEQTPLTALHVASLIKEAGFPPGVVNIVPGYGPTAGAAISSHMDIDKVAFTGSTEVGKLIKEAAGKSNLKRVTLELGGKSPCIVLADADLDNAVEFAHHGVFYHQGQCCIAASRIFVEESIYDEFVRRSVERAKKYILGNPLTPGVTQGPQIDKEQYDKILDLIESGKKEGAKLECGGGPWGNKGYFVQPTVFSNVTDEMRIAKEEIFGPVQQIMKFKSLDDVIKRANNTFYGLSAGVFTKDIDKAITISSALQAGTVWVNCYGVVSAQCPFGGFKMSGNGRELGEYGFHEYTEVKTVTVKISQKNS
HPGD block – HPGD (human) dehydrogenase inhibition; Potency, µM, inactives show at the top dose activity change, negative = inhibition, actives largely listed as inhibitors; purified HPGD, NADH fluorescence kinetic, PGE2 substrate; AID 894; P15428; actives 4.3% (n = 150,000); active = well fitted inhibition curve with a large enough effect, not every such curve was filed as active; inconclusive = small, poorly fitted or top-dose-only effect, or another doubt; inactive = no such curve, though single readings can be large or run the other way; note: % is set by controls: 0 for no effect and ±100 for the full control effect
Target sequence (P15428 whole entry, looked up): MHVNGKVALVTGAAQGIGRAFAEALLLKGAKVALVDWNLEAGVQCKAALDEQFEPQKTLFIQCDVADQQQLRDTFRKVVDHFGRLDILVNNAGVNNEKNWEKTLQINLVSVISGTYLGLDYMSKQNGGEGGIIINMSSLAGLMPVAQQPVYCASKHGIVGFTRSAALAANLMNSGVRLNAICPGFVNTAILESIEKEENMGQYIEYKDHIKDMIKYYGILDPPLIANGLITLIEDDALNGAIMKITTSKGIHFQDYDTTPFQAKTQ
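20 nM HPGD preincubated 15 min at room temperature with compound in 50 mM Tris-HCl pH 8, 0.01% Tween 20. Started with 1 mM NAD+ and 30 uM prostaglandin E2; NADH fluorescence (360/450 nm) read 5 times over 30-s intervals, last minus first.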
Numbers without * were called inactive; ? = inconclusive; . = no result shown; [ ] = another dose, or the depositor's remark. A selection: hits, their analogues and other compounds. The true share with any hit is near 8.8%. Unless noted, calls come from the whole dose curve; as a rule, active = well fitted curve in the direction sought with a large enough effect; inconclusive = small, poorly fitted or top-dose-only effect, or another doubt; inactive = no such curve, though single readings can be large; an effect the other way counts as inactive or inconclusive. Potency is the fitted concentration of half-maximal effect.

SMILES	HTT cytoprotect	HTT aggregate	Lamin A splicing	ALDH1A1 inh	HPGD block
O=S(=O)(/N=C(\Sc1ccc(Cl)cc1)c1ccccc1)c1ccccc1	10.2%	33.0%	15.9%	-19.2%	20µM*
CC(=O)OC1CC[C@]2(C)C(CC[C@@]3(C)C2C(=O)C=C2C4C(C)C(C)CC[C@@]4(C(=O)O)CCC23C)C1(C)C (stereo partly specified)	.	.	?	9.7%	-0.4%
C=CCn1c(C)cc(C(=O)CSc2nc3ccccc3c(=O)[nH]2)c1C	-10.2%[10 µM]	-29.9%	?	?	2.82µM*
CC(=O)[C@@H]1[C@@H]2C(=O)N(C3CCCCC3)C(=O)[C@@H]2C2c3ccccc3C=CN21 (stereo partly specified)	-14.2%	5.3%	10.2%	7.08µM*	?
COc1ccc(-n2nc3c(c2NC(=O)C24CC5CC(CC(C5)C2)C4)CS(=O)C3)cc1 (stereo unspecified)	0.0%	-6.0%	-6.2%	2.82µM*	-3.0%
COc1ccccc1CNC(=O)CN1C(=O)CSc2c1c(C)nn2-c1ccccc1	.	.	-10.7%[46 µM]	.	.
CC(=O)c1cc(CC=C(C)C)c(O)cc1O	-15.8%	?	7.8%	-0.3%	12.6µM*
COC(=O)C[C@H](NC(=O)[C@H](C)NC(=O)[C@@H](NC(=O)OCc1ccccc1)C(C)C)C(=O)CF	.	.	.	10.1%	.
O=C(C1CCCN1S(=O)(=O)c1cccc2nsnc12)N1CCCCCC1 (stereo unspecified)	8.5%[10 µM]	11.8%[9.22 µM]	.	.	.
CCOC(=O)c1ccc(N2CSC3=C(C#N)C(c4cccs4)CC(=O)N3C2)cc1 (stereo unspecified)	-22.0%	17.1%	0.3%	22.4µM*	-6.8%
CCOc1ccc(CN2CCNC(=O)C2CC(=O)NCCC2=CCCCC2)cc1 (stereo unspecified)	-6.2%[10 µM]	-5.9%[9.22 µM]	.	?	.
COc1cccc2cc(C(=O)OC3CCN(C)CC3)c(=O)oc12	-3.5%[10 µM]	-4.0%	-3.6%	-5.2%	-4.4%
O=C(CSc1nnc(-c2ccc(S(=O)(=O)N3CCOCC3)cc2)o1)c1ccccc1F	-1.1%	-10.8%	1.8%	?	-11.4%
CCOC(=O)c1cc2sccc2n1CC(=O)N1CCc2ccccc21	-8.5%	-3.7%	?	-1.8%	0.6%
Cc1nc2cc3nc(C)sc3cc2s1	-88.3%[0.074 µM]	6.7%	-5.7%	1.78µM*	12.6µM*
COc1ccc(C(C)=O)cc1COc1ccccc1[N+](=O)[O-]	-34.1%	-0.6%	?	3.16µM*	.
COc1ccccc1CNC(=O)C1(c2cccs2)CCOCC1	.	.	-3.5%[46 µM]	.	.
CCOC(=O)c1ccc(NC(=O)Cn2nnc(-c3ccccc3)n2)cc1	-48.7%	?	?	25.1µM*	.
COc1ccccc1CNC(=O)C1CC(=O)N(c2ccc(C)c(C)c2)C1 (stereo unspecified)	-10.6%[0.074 µM]	17.1%	-6.2%	6.31µM*	-1.3%
O=C(OCc1cncs1)c1ccccc1	2.3%	9.6%	.	7.8%	.
CCN(CC)Cc1cc(C(C)=O)ccc1OCC(C)C	-27.6%	-17.2%	3.4%	1.12µM*	-2.7%
Cc1ccc(Cn2c(CNS(=O)(=O)c3c(C)cc(C)cc3C)nc3cccnc32)cc1	.	.	10.2%[46 µM]	.	.
CCc1nc(SCc2cccnc2)[nH]c(=O)c1C	-14.0%	10.7%	1.1%	13.0%	25.1µM*
CCC(C)(C)n1nnnc1CN(Cc1ccco1)Cc1cc2cc3c(cc2[nH]c1=O)OCO3	-30.1%	9.3%	21.0%	?	?
c1ccc(SCc2nc3ccccc3[nH]2)cc1	-45.1%	-16.5%	7.6%	6.2%	-2.4%
SMILES	HTT cytoprotect	HTT aggregate	Lamin A splicing	ALDH1A1 inh	HPGD block
COc1cccc(/C=N/n2c(-c3cc(C)[nH]n3)n[nH]c2=S)c1O	9.8%[10 µM]	5.1%[9.22 µM]	.	6.8%	.
Cc1ccc(N2CC(NC(=O)C3CCCCC3)CC2=O)cc1 (stereo unspecified)	.	.	-4.9%[46 µM]	.	.
CCOC(=O)c1c(NC(=S)NCCc2ccccc2)sc2c1CC(C(C)C)OC2 (stereo unspecified)	3.7%[10 µM]	-13.3%	?	25.1µM*	-9.1%
N=c1c2c(-c3ccccc3)c(-c3ccccc3)n(Cc3ccco3)c2ncn1Cc1ccco1	-153.7%	11.2µM*	?	-0.6%	-2.4%
O=C(CC12CCC(CC1)C2)NCc1ccc2c(c1)OCO2	25.0%[1.9 µM]	-4.4%	-6.0%	-10.2%	15.8µM*
COc1cccc(Cn2c(=O)c(-c3cccs3)nc3cnc(N4CCNCC4)nc32)c1	-276.8%	.	?	?	.
O=C(NCCN1CCOCC1)c1ccc2c(c1)N(Cc1c(F)cccc1Cl)C(=O)c1ccccc1S2	-54.9%	-10.2%	?	-5.4%	.
CCOc1ccccc1C(=O)NCc1ccc2c(c1)CCN2C(=O)c1ccccc1	.	.	-9.8%[46 µM]	.	.
Cc1ccc(CNC(=O)CSc2c(C(C)C)cnc3c2c(=O)n(C)c(=O)n3C)cc1	.	.	14.6%[46 µM]	.	.
COc1cccc(CNC(=O)CN2C(=O)CSc3c2c(C)nn3-c2ccccc2)c1	.	.	-7.3%[46 µM]	.	.
CC1=NOC(=O)/C1=C/c1ccc(N(C)C)cc1	3.0%	-5.5%	-3.5%	0.1%	.
COc1cccc(C(=O)CSc2nnnn2C2CCCCC2)c1	-1.5%	23.5%	5.8%	2.82µM*	-24.8%
Cc1cc(C)c(NC(=O)c2sc3nc4c(cc3c2N)C(=O)CC(C)(C)C4)c(C)c1	.	-16.8%	3.6%	0.251µM*	-11.7%
CSc1nnc2[nH]c(=O)cc(C)n12	.	.	8.4%[46 µM]	.	.
N#Cc1c(NC(=O)c2cc(C3CC3)on2)sc2c1CCC2	-11.9%	19.5%	?	?	-27.9%
O=C(NNC1=C(C(=O)C(F)(F)F)CCC1)c1ccc(Br)cc1	-58.1%	11.2µM*	?	-4.0%	-25.1%
Cc1ccc(S(=O)(=O)NNC2CC(=O)N(c3ccc(Br)cc3)C2=O)cc1 (stereo unspecified)	-36.5%[1.9 µM]	-0.5%[9.22 µM]	?	?	.
O=S(=O)(N/N=C/c1c(F)cccc1Cl)c1ccccc1	-12.3%	?	-1.6%	6.31µM*	-8.0%
C=CCNC(=O)c1onc(CCl)c1C(=O)OC	-56.7%	-6.2%	?	-7.6%	-6.5%
CCCCCCn1c2c(c(=N)c3c1CCC3)CCC2	-16.9%[0.074 µM]	1.78µM*	?	?	-5.0%
CC1(C)CC(=O)C2=C(C1)OC(N)=C(C#N)C2C1CC=CCC1 (stereo unspecified)	-10.3%[10 µM]	-15.2%	-9.5%	7.94µM*	-24.9%
CCCCNc1nc(C)nc2c1nc(-c1ccccc1)n2CCCN(CC)CC	-42.0%	.	.	?	?
COc1cccc(CNC(=O)c2ccc(Cn3c(SCc4ccccc4)nc4cccnc43)cc2)c1	.	.	-3.9%[46 µM]	.	.
COc1cccc(C(c2c(N)[nH]c(=S)[nH]c2=O)c2c(N)[nH]c(=S)[nH]c2=O)c1	21.4%[10 µM]	-20.1%[9.22 µM]	.	.	.

Screens: PubChem, National Center for Advancing Translational Sciences (NCATS)
